High-throughput results deposited in PubChem BioAssay by Broad Institute.
dFosB act-1 – activators of delta FosB homodimer, primary screen, biochemical, fluorescence polarization, TAMRA-CDK5 oligo, single point; Protein FosB (Mus musculus), P13346; purified delta FosB; percent of positive-control signal above neutral wells; activation, % at 25 µM; actives 0.99% (n = 340,000); AID 493131, 2011;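 active means mean activation above about 17%, with every replicate also reaching it, limit read from the data, passing the limit was not always enough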
PglD DTNB – C. jejuni PglD acetyltransferase inhibitors, primary screen, biochemical, DTNB colorimetric, single point | UDP-N-acetylbacillosamine N-acetyltransferase PglD (Campylobacter jejuni) | purified PglD enzyme, DTNB colorimetric CoA detection | inhibition, % at 12.5 µM | actives 0.098% (n = 360,000); in the data active means inhibition above about 16%, passing the limit was not always enough
FGF22 binding – binders of human FGF22 protein, primary screen, FGF22 synaptogenesis inhibitor project, biophysical, thermal shift, single point. actives 1.5% (n = 340,000). Fibroblast growth factor 22 (Homo sapiens), Q9HCT0. recombinant FGF22 thermal shift, SYPRO orange fluorescence; percent of sucrose octasulfate shift, DMSO zero. activity (Tm shift, normalised), % at 9.99 µM;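 active means mean Tm shift, scaled 0 neutral to 100 positive control, at about 1.3% or above, every replicate too, limit read from the data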
Target sequence (Q9HCT0 whole entry, looked up): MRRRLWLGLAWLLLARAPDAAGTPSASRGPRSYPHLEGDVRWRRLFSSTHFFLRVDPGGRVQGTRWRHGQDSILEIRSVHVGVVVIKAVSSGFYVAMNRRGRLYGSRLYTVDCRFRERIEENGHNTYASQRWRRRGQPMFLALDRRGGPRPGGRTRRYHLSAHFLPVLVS
SIRT5 inh – SIRT5 desuccinylase inhibitors, primary screen, biochemical, fluorescence imaging, single point, set 5. Purified SirT5, succinyl-peptide AMC, trypsin-coupled fluorescence. AID 652115, 2013. actives 1.1% (n = 330,000). inhibition, % at 15 µM. NAD-dependent protein deacylase sirtuin-5, mitochondrial (Homo sapiens), Q9NXA8; in the data active means inhibition above about 15%
Target sequence (Q9NXA8 whole entry, looked up): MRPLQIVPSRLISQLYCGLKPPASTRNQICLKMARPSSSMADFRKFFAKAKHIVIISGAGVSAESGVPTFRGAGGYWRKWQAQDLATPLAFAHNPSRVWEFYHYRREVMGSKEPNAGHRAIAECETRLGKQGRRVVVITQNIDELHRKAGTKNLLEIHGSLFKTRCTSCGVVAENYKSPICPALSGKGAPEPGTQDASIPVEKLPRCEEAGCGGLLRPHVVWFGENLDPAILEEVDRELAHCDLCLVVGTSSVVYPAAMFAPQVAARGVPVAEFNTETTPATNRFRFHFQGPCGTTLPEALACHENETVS
PvdQ acylase – P. aeruginosa PvdQ acylase inhibitors, primary screen, biochemical, fluorescence, plate reader and imaging, single point | PvdQ acylase [Pseudomonas aeruginosa LESB58] | purified PvdQ acylase | inhibition, % at 10 µM | actives 0.063% (n = 340,000); in the data active means inhibition above about 30%, passing the limit was not always enough;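 further: 0% = vehicle neutral wells and 100% = reference inhibitor wells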
CDK5 inh – inhibitors of human CDK5/p35 kinase, primary screen, biochemical, single concentration; Cyclin-dependent kinase 5 (Homo sapiens) + Cyclin-dependent kinase 5 activator 1 (Homo …; Recombinant CDK5/p35, ADP-Glo luminescence, 60 min; inhibition, % at 10 µM; actives 0.01% (n = 330,000); AID 488839, 2010;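 active means highest replicate inhibition of at least 50% and at least 75% of replicates reaching 50%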;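 further: plate controls were DMSO neutral control for no effect and GW8510 at 10 µM for full effect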
dFosB act-2 – activators of mouse delta FosB DNA binding, confirmation, biochemical, fluorescence polarization, TAMRA-CDK5 oligo, cherry-picked samples; activation, % at 24.9 µM; 2,400 tested, under 10 active; purified delta FosB; normalised: neutral wells 0, positive control 100; shares compounds with dFosB act-1;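 active means highest replicate activation at or above 34% and every replicate reaching that threshold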;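 further: higher polarization means more probe DNA bound by delta FosB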
Active calls of the source: *; / = no result shown; ! = not active in a repeat. An excerpt weighted towards active compounds, which were near 2.8% of everything screened.

SMILES	dFosB act-1	PglD DTNB	FGF22 binding	SIRT5 inh	PvdQ acylase	CDK5 inh	others
O=C([C@H]1[C@H](CO)[C@H]2Cn3c(ccc(-c4ccccc4F)c3=O)[C@@H]1N2C(=O)C1CC1)N1CCCCC1	/	3	/	-16	/	/
Cc1ccccc1Nc1nc(NCc2ccco2)c2ccccc2n1	36*	-6	0	-10	-1	0
C[C@H](CO)N1C[C@H](C)[C@@H](CN(C)Cc2cncnc2)Oc2cc(-c3cncnc3)ccc2S1(=O)=O	/	0	0	-1	/	/
CCCc1cc(=O)[nH]c(SCC(=O)Nc2ccc(OCc3ccccc3)cc2)n1	28*	-2	0	1	10	0	dFosB act-2=0
CO[C@H]1CN(C)C(=O)c2ccc(NS(=O)(=O)c3cn(C)cn3)cc2OC[C@H](C)NC[C@@H]1C	/	/	0	-3	/	/
O=C(O)c1ccc(/C=N/Nc2nc3ccccc3[nH]2)cc1	25*	4	0	1	-13	0	dFosB act-2=0
O=C(COC(=O)c1cnccn1)Nc1ccc(Cl)cn1	-1	/	0	-3	1	2
CO[C@H]1CN(C)C(=O)c2ccc(NS(=O)(=O)c3ccc(C)cc3)cc2OC[C@H](C)NC[C@@H]1C	/	/	0	-5	/	/
COc1ccc(Cc2nnc(NC(=O)Nc3ccccc3F)s2)cc1	3	-8	0	2	-19	1
Cc1c(C(=O)C(=O)NCCC2=CCCCC2)c2ccccc2n1C	-13	/	0	/	11	4
Cc1noc(C)c1S(=O)(=O)N(C)C[C@H]1Oc2ccc(NC(=O)Nc3ccc4c(c3)OCO4)cc2CC(=O)N([C@H](C)CO)C[C@H]1C	/	-1	0	1	/	/
C[C@@H]1CN([C@@H](C)CO)C(=O)c2cc(NS(=O)(=O)c3cccs3)ccc2O[C@@H](C)CCCCO[C@@H]1CN(C)C(=O)Nc1ccc(C(F)(F)F)cc1	/	/	0	/	/	/
CCOC(=O)C1=C(N)OC2=C(C(=O)CC(C)(C)C2)C1c1ccc(CC)s1 (configuration not stated)	-7	/	0	-1	-4	-1
C[C@@H]1CN([C@H](C)CO)C(=O)c2cc(NC(=O)c3ccncc3)ccc2O[C@@H](C)CCCCO[C@@H]1CN(C)Cc1ccc(C(F)(F)F)cc1	/	-2	0	11	/	/
O=C(Nc1ccc(Cl)cc1)Nc1ccc(-c2cnco2)cc1	39*	-5	0	2	-3	1	dFosB act-2=3
Cc1ccc(S(=O)(=O)Nc2ccc3c(c2)C(=O)N([C@@H](C)CO)C[C@@H](C)[C@H](CN(C)S(=O)(=O)c2ccccc2)OCCCC[C@H](C)O3)cc1	/	1	/	13	/	/
O=C(O)c1cccc(-n2cccc2/C=C2/NC(=O)N(c3cccc(Cl)c3)C2=O)c1	-6	/	0	9	0	-1
O=C(Nc1ccc2oc(-c3ccncc3)nc2c1)c1ccc2c(c1)OCCO2	46*	/	0	-4	6	0	dFosB act-2=0
Cc1[nH]c2ccccc2c1/C=N\NC(=O)c1ccccc1Cl	/	2	43*	/	/	/
O=C(Nc1cc(Cl)ccc1Cl)c1ccco1	2	1	0	2	-15	-1
CCc1ccccc1NC(=O)c1nnn(CC(=O)Nc2cccc(C)c2)c1N	7	0	/	-9	5	1
Cc1ccc(CNC(=O)CC(C)S(=O)(=O)c2cc3c(cc2C)NC(=O)CO3)cc1 (configuration not stated)	23*	3	0	-2	-12	0	dFosB act-2=3
CN1CCN(Cc2nc3ccccc3c(=O)n2Cc2nc(-c3ccc4ccccc4c3)cs2)CC1	27*!	/	0	1	1	0	dFosB act-2=3
Cc1cc(C)cc(NC(=O)Cn2nnc(C(=O)NCc3ccco3)c2N)c1	32*	-4	0	1	6	1	dFosB act-2=7
CC1C(=O)NN=C1c1ccc([N+](=O)[O-])cc1 (configuration not stated)	-1	/	0	1	15	2
SMILES	dFosB act-1	PglD DTNB	FGF22 binding	SIRT5 inh	PvdQ acylase	CDK5 inh	others
COc1ccc(NC(=O)N2C[C@H](O)COC[C@H]3O[C@H](CC(=O)N4CCCCC4)CC[C@@H]32)cc1	/	1	0	-1	/	/
Cc1ccc(NC(=O)Cn2nnc(C(=O)NCc3ccc(Cl)cc3)c2N)cc1F	77*	-4	0	-11	-14	1	dFosB act-2=1
CCN(CC(=O)Nc1ccc(NC(C)=O)cc1)C(=O)/C=C/c1cn(-c2ccccc2)nc1-c1ccc(F)cc1	21*	/	0	-4	-18	-1	dFosB act-2=1
CCOc1ccc(-n2cc(C(=O)Nc3cccc(OC)c3)c3cc(OC)c(OC)cc3c2=O)cc1	40*	1	/	/	-8	1	dFosB act-2=4
O=C(COC(=O)c1cc(Br)ccc1O)NNC(=O)c1ccc(Cl)cc1	26*	1	0	-3	-15	0	dFosB act-2=3
CC(=O)Nc1ccc(NC(=O)c2ccc(-c3ccc([N+](=O)[O-])cc3)o2)cc1	29*	-4	0	-11	-3	0	dFosB act-2=4
CNC(=O)C[C@@H]1CC[C@@H]2[C@@H](COc3ccc(NC(=O)c4cc(F)cc(F)c4)cc3C(=O)N2C)O1	/	-2	0	-1	/	/
C[C@H]1CN([C@@H](C)CO)C(=O)c2cc(NC(=O)CCCCCC(=O)Nc3ccccc3N)ccc2O[C@H]1CN(C)S(=O)(=O)c1ccccc1	/	/	0	3	/	/
COc1ccc(NC(=O)c2cc(S(=O)(=O)N3CCS(=O)(=O)CC3)ccc2Cl)cc1	52*	-1	/	/	-11	1	dFosB act-2=2
CNc1ccc([N+](=O)[O-])cc1-c1nc2ccccc2[nH]c1=O	40*	-3	0	1	7	2	dFosB act-2=1
Cc1c(Cl)cccc1NC(=O)Cn1nnc(C(=O)NCc2cccs2)c1N	39*	/	/	/	-10	0	dFosB act-2=-3
Cc1ccccc1-n1nnnc1SCC(=O)NNC(=O)c1ccc(NC(=O)CC#N)cc1	47*	4	0	-2	4	-1	dFosB act-2=0
CN1C(=O)c2cc(NC(=O)NCc3ccccc3)ccc2OC[C@H]2O[C@@H](CC(=O)O)CC[C@@H]21	/	6	0	-4	/	/
CCN(CC)CCN(C(=O)CCS(=O)(=O)c1ccccc1)c1nc2cc(C)cc(C)c2s1	43*	1	0	-3	-3	-2	dFosB act-2=6
